Bioassay records deposited in PubChem BioAssay by National Center for Advancing Translational Sciences (NCATS).
FLuc modulator – inhibits or activates purified firefly luciferase, miR-21 counter-screen. purified FLuc, Km substrates, luminescence inhibition. Potency, µM (highest dose often 57.5 µM), actives largely listed as inhibitors. hit rate 6.9% among 360,000; further: nearly all actives have a fitted effect of over 55% in size
Target sequence (P08659 whole entry, looked up): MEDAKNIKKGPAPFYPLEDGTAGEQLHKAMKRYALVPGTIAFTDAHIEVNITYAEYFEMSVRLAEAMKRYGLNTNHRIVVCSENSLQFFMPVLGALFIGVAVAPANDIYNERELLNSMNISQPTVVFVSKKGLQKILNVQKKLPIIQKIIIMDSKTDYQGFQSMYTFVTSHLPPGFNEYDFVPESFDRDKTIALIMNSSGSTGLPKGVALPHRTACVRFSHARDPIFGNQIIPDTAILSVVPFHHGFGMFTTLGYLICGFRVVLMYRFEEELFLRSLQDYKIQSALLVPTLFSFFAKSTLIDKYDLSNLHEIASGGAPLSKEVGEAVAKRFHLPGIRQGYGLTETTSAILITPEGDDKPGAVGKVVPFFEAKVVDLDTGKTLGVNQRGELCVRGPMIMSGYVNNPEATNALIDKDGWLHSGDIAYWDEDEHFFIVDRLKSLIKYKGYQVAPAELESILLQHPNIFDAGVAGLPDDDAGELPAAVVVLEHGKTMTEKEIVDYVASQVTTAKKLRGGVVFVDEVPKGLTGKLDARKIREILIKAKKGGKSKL
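Purified P. pyralis luciferase (10nM final) with 10uM D-luciferin and 10uM ATP (Km levels) in 50mM Tris acetate pH 7.5, 10mM Mg acetate, 0.01% Tween-20, 0.05% BSA; qHTS 6-point titration, ~60 µM downward; luminescence read.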
SMN2 splice enh – increases expression of the SMN2 splice variant | HEK293 SMN2-luciferase splicing reporter, luminescence, 30-36 h | hit rate 2.8% among 210,000 | Potency, µM (series often up to 46.1 µM), most hits filed as activators; further: nearly all actives have a fitted effect of over 55% in size
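HEK293 cells carry an SMN2 […]–luciferase reporter in which exon 7 inclusion puts luciferase in frame. Cells were plated 10-12 h before compound addition, then incubated 30-36 h at 37C. ONE-Glo luminescence was read; sodium butyrate at 4.5 mM final served as control.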
ELG1 genotox – inducers of genotoxicity in HEK293T ELG1-luciferase cells | HEK293T ELG1-luciferase reporter, luminescence, 16 h | AID 504466 | hit rate 1.3% among 330,000 | Potency, µM (series often up to 46 µM), usual class: activators; further: nearly all actives have a fitted effect of over 60% in size
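Cells (2,000/well) expressing the ELG1-luciferase fusion are dosed by pin tool and kept 16 hr at 37 °C, 5% CO2. Signal comes from ONE-Glo luciferase reagent after 30 min at room temperature.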
NPC1 prom act – NPC1 promoter activation | Potency, µM (highest dose often 9.22 µM), actives largely listed as activators | hit rate 2.4% among 320,000 | Huh7 NPC1 promoter luciferase reporter, 24 h; further: nearly all actives have a fitted effect of over 60% in size
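Compounds in DMSO were transferred onto Huh7 NPC1-luciferase reporter cells pre-incubated 2 h; after 24 h at 37 °C, Amplite reagent was dispensed and luminescence recorded 10 min later.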
Rab9 prom act – activates the Rab9 promoter; Huh7 Rab9 promoter-luciferase reporter, luminescence, 24 h; hit rate 2.8% among 320,000; Potency, µM (highest dose often 9.22 µM), usual class: activators; AID 485297; further: nearly all actives have a fitted effect of over 60% in size
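Cells were plated at 1500 per well in reduced-serum medium with 10% FBS and left 2 h. Compound in DMSO was then added for 24 h at 37 °C. Reporter signal was read by luminescence after 10 min with luciferase detection reagent.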
A number is an active result; 0 = inactive; ? = inconclusive; - = not tested or not shown; [ ] = another dose, or the depositor's remark. In the library only some 7.4% were active in any assay of this set; here they are far more common. The call rests on the fitted dose curve; in most records, active means well fitted curve in the direction sought with a large enough effect; inconclusive means small, poorly fitted or top-dose-only effect, or another doubt; inactive means no such curve, though single readings can be large; an effect the other way counts as inactive or inconclusive.

SMILES	FLuc modulator	SMN2 splice enh	ELG1 genotox	NPC1 prom act	Rab9 prom act
CCCC(c1nnnn1CS(=O)(=O)c1ccc(C)cc1)N1CCN(CC)CC1 (centres undefined)	0	-	0	0	0
Fc1cccc(F)c1-c1nc(-c2ccncc2)no1	16.9µM	-	?	?	2µM
O=C(CSc1nnc(CNC(=O)c2c(F)cccc2F)o1)Nc1ccc2c(c1)OCCO2	?	-	0	0	0
CCN(CC)C(=O)COc1ccc(-c2ccccc2)cc1	13.5µM	0	?	?	?
COc1ccc(CCNC(=O)c2ccc3c(c2)nc2n3CCCCC2)cc1OC	0	-	-	-	-
COc1cccc(CN(C(=O)c2oc3ccc(Br)cc3c2C)C2CCS(=O)(=O)C2)c1 (centres undefined)	0	0	-	-	-
CCCOc1ccc(C(=O)CCC(=O)OCC(=O)N2CC(=O)Nc3ccccc32)cc1	17µM	0	0	0	0
CCCc1cnc(N2CCN(C(=O)c3ccc(OC)cc3)CC2)nc1	0	-	0	0	0
O=C(Nc1cccnc1)c1ccc(Cl)c(Cl)c1	?	-	0	0	0
COc1cccc([C@@H]2Oc3ccc(Br)cc3C(=O)[C@H]2OC(=O)N[C@H]2CCCc3ccccc32)c1	-	0	-	-	-
COc1ccc(CN(C)C(=O)CSc2nnc(C3CC3)n2C2CC2)cc1	0	-	0	0	0
CCc1ccc(NC(=O)CSc2nc(C)c(C(=O)Nc3ccccc3)c(-c3ccc(OC)c(OC)c3)c2C#N)cc1	0	0	-	-	-
COc1cc(/C=N/NC(=O)c2cc(C)oc2C)ccc1OCc1ccccc1	?	-	0	0	0
O=C(COC(=O)c1cnccn1)c1ccc(Br)cc1	15µM	0	0	0	0
Cc1nc(C)c(-c2ccc(SCc3ccccc3C)nn2)s1	13.5µM	-	0	0	0
CCC(C)(C)NC(=O)C(c1cccc(OC)c1OC)N(C(=O)CCC(=O)Nc1cc(C)on1)c1ccc2c(c1)OCCO2 (centres undefined)	0	-	0	0	0
COc1ccc(/C=C2\Oc3cc(OCC(N)=O)ccc3C2=O)cc1OC	12µM	-	0	0	0
N#Cc1c(-n2ncnc2-c2ccccc2Cl)sc2c1CCCCC2	1.9µM	0	-	-	-
CCCCN1CC(c2nc3ccccc3n2CCCCOc2cc(C)ccc2C)CC1=O (centres undefined)	0	-	-	-	-
COc1cccc(/C=C2\SC(N3CCCC(C)C3)=NC2=O)c1OC (centres undefined)	5.4µM	-	?	?	?
O=C(COc1ccc(Cl)cc1Br)Nc1cccc(S(=O)(=O)N2CCCC2)c1	2.7µM	-	0	0	0
O=C(N=Nc1c(O)n(Cc2ccccc2)c2ccccc12)c1ccc(O)cc1	0.95µM	?	?	?	?
Cc1ccc2sc(-c3ccc(NC(=O)c4cc(-n5cnnc5)ccc4Cl)cc3)nc2c1	6µM	13µM	0	?	?
C/C(=N\Nc1nc(C(C)(C)C)cs1)c1ccc(O)cc1	21µM	-	?	?	?
CCOC(=O)NC(=O)CSc1nc(-c2ccc(C)c(C)c2)cn1-c1ccccc1	16.9µM	0	?	?	2.24µM
SMILES	FLuc modulator	SMN2 splice enh	ELG1 genotox	NPC1 prom act	Rab9 prom act
O=C(N/N=C/c1c[nH]c2ccc(Br)cc12)c1ccc2c(c1)OCO2	26.9µM	0	0	0	0
O=C1C(Cl)=C(N2CCCCC2)C(=O)N1Cc1ccccc1	0	0	0	0	0
Cc1ccc(Cn2nc(C)c(NC(=O)c3noc4c3CCCCC4)c2C)cc1	0	0	0	0	0
Cc1ccc(N/N=C2\CS(=O)(=O)N(C)c3ccsc32)cc1	12µM	0.891µM	0	3.55µM	?
O=C(c1ccccc1)N1CCc2ccccc21	0	0	0	0	0
Cc1c(C(=O)Nc2cnccn2)oc2ccccc12	15.1µM	11.2µM	?	0	0
CC(C)(C)c1ccc(SCCc2cccnc2)cc1	5.4µM	-	?	2µM	3.5µM
O=C(c1ccc(F)c(F)c1)N1CCC2(CC1)NCCc1[nH]cnc12	0	-	0	0	0
CC1CCCCN1C(=O)COC(=O)Cc1c[nH]c2ccccc12 (centres undefined)	-	-	0	-	-
CCOCCn1ccc2c(OCC(=O)NCc3ccccc3)cccc2c1=O	0	-	0	0	0
O=C(Nc1ccccc1C(=O)Nc1nncs1)c1ccccc1	21µM	-	0	0	0
COc1ccccc1Cn1cc(C(=O)c2ccc(C)cc2)c(=O)c2cc(C)ccc21	0	0	-	-	-
COc1ccc(-n2c(=O)c3ccc(C(=O)NCc4ccc(C)cc4)cc3n(Cc3ccc(Cl)cc3)c2=O)cc1	0	0	-	-	-
COc1cccc(CNC(=O)C(C)n2ncn3cccc3c2=O)c1OC (centres undefined)	6µM	-	-	-	-
Clc1ccccc1-c1nnc2sc(-c3ccc4c(c3)OCO4)nn12	?	?	?	0	0
Cc1cccc(S(=O)(=O)c2cn(C)c3cc(N4CCN(c5ccccc5)CC4)c(F)cc3c2=O)c1	0	-	-	-	-
CCOc1cc(C(=O)N(C)CC(=O)Nc2cccc(F)c2)ccc1OCC(=O)N1CCOCC1	0	-	0	0	0
O=C(OCc1nc(-c2ccccc2Cl)no1)c1ccco1	12µM	-	0	0	0
Cc1ccc(-c2cn3nc(N4CCCC(C(=O)NCc5ccccc5F)C4)sc3n2)cc1 (centres undefined)	6µM	-	-	-	-
CC(=O)Nc1cccc(-c2csc(Nc3cc(C)ccn3)n2)c1	2.7µM	?	0	2.5µM	1.3µM
CCCCCCC(=O)NC(Nc1ccc(S(N)(=O)=O)cc1)C(Cl)(Cl)Cl (centres undefined)	0	0	0	0	0
COc1ccc(NC(=O)CSc2nnc(NC(=O)c3ccc(S(=O)(=O)N4CCOCC4)cc3)s2)cc1	2.7µM	?	?	0	0
O=S1(=O)C=C(Sc2nc3ccccc3s2)c2ccccc21	2.69µM	0	0	0	0
Cc1c(C(=O)Nc2ccc(Cl)cn2)oc2ccccc12	0	?	?	0	0
O=c1c2c3c(sc2nnn1Cc1ccc(Br)cc1)CCCC3	0	0	-	-	-
SMILES	FLuc modulator	SMN2 splice enh	ELG1 genotox	NPC1 prom act	Rab9 prom act
CC(=O)c1ccc2c(c1)C1C=CCC1C(c1ccncc1)N2 (centres undefined)	16.9µM	0	0	0	0
CC(=O)c1ccccc1OCC(O)Cn1c(CO)nc2ccccc21 (centres undefined)	24µM	0	-	-	-
O=C(O)c1cc(-c2ccc(-c3ccccc3)cc2)nc2cc3ccccc3cc12	-	0[9.22 µM]	-	-	-
Cc1ccc(CN2CCCN(C)CC2)c(C)c1	0	-	0	0	0
Cn1c(SCc2ccc(C#N)cc2Cl)nc2ccccc21	6µM	14µM	21µM	2.2µM	3.5µM
CSc1ccc(CNC(=O)c2ccc(NC(=O)c3nsc4ccccc34)cc2)cc1	6.01µM	-	-	-	-
CC(=O)Oc1oc(-c2ccccc2)nc1C=Nc1ccc(N(C)C)cc1	0	-	0	0	0
COc1ccc(CCNC(=O)CS(=O)(=O)Cc2nc(-c3cccc(Cl)c3)oc2C)cc1OC	0	0	-	-	-
O=c1c(Cl)c(N2CCOCC2)cnn1-c1nc2ccccc2[nH]1	10.7µM	11.2µM	?	2.51µM	1.58µM
CCOc1ccc2nc(SCC(=O)NC3CC3)sc2c1	0	-	0	?	?
COc1ccc(C(=O)COC(=O)CNC(=O)C2CCCCC2)c(OC)c1	?	0	0	0	0
Cc1nc(C)n(C(C)CNS(=O)(=O)c2ccc(Cl)cc2)n1 (centres undefined)	0	-	0	0	0
